Measurements taken from PubChem BioAssay.
Active and inactive are the calls of the source. Unless noted, no rule for the calls is given here.

Experiments:
[1] = tested on: XIP peptide (Xip251-270) binding; assay: XIP fragment 251-270 binding compounds – biochemical, small-molecule microarray, fluorescence 635/667 nm, 0.1 µg/mL protein, primary screen (AID 1182); details: fluorescent protein binding, 635 nm, higher = more signal, called active from +8 up or from −8 down
XIP peptide (Xip251-270) = assay: compounds binding XIP fragment 251-270 – biochemical, small-molecule microarray, fluorescence 635/667 nm, 0.5 µg/mL protein, primary screen (AID 1183); details: fluorescence 635 nm, higher = more signal
[2] = blood-stage malaria parasite viability loss – strain 3D7, DAPI fluorescence, 100 nL, primary screen (AID 1184);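 also: parasites grown inside human red blood cells in medium with human serum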; details: P. falciparum 3D7 growth, 3 d, higher = more signal
[3] = target: Homeobox protein Hox-A13 (Mus musculus) (UniProt Q62424); assay: disruptors of Hoxa13 oligonucleotide interaction – biochemical, fluorescence polarization, labeled oligonucleotide, primary screen (AID 1185); details: Hoxa13:DNA binding, 15 min, higher = more signal, called active from +8 up or from −8 down
Homeobox protein Hox-A13 (Mus musculus), sequence (Q62424 whole entry, looked up): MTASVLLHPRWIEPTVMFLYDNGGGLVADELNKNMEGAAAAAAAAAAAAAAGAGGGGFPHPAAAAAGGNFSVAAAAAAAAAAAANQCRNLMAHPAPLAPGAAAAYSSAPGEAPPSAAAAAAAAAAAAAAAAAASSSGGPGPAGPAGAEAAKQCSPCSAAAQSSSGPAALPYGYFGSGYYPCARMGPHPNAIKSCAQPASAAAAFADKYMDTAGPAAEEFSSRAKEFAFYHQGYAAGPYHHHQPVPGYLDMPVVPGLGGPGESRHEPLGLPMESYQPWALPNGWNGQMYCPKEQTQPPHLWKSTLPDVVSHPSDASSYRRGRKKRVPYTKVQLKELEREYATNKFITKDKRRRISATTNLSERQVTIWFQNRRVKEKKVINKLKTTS

[4] = blockers of DNA damage checkpoint Chk1 activation – imaging, HeLa, hydroxyurea, phospho-Chk1 antibody, percent positive cells, primary screen (AID 1186); details: hydroxyurea-induced phospho-Chk1 immunofluorescence imaging, higher = more signal
[5] = blockers of DNA damage checkpoint Chk1 activation – imaging, HeLa, hydroxyurea, phospho-Chk1 nuclear intensity, primary screen (AID 1187); details: hydroxyurea-induced phospho-Chk1 immunofluorescence imaging, higher = more signal

Row | SMILES | composite z-score [1] | composite z-score (XIP peptide (Xip251-270)) | z-score [2] | z-score [3] | z-score [4] | z-score [5]
1 | NCCCCCNC(=O)[C@@H]1C[C@@H]2C(=O)N[C@@H](Cc3ccccc3)C(=O)N2[C@@H]1c1ccc(O)cc1 | 0.632 (inactive) | 0.549 | 1.35 | -1.87 (inactive) | 0.296 (inactive) | 0.204 (inactive)
2 | O=C1O[C@@H](c2ccccc2)[C@@H](c2ccccc2)N2[C@@H](c3ccccc3OCCO)[C@]3(C(=O)Nc4ccccc43)[C@@H](C(=O)Nc3nc4ccccc4s3)[C@H]12 | 1.13 (inactive) | 0.797 | -1.54 | 1.91 (inactive) | 0.489 (inactive) | 0.794 (inactive)
3 | C=CCOC(=O)[C@H]1[C@@H]2C(=O)O[C@@H](c3ccccc3)[C@@H](c3ccccc3)N2[C@@H](c2ccc(OCCOC(=O)[C@@H]3C[C@@H]4C(=O)N[C@@H](CC(C)C)C(=O)N4[C@@H]3c3ccc(O)cc3)cc2)[C@]12C(=O)Nc1ccccc12 | 1.25 (inactive) | 0.802 | -1.66 | -0.596 (inactive) | 0.659 (inactive) | 0.991 (inactive)
4 | O[C@@H](Cc1ccccc1)[C@H]1C2C=CCCC=C2CN1Cc1cccc(Cl)c1 (stereo partly specified) | 0.164 (inactive) | 0.421 | 0.461 | -7.63 (inactive) | 0.415 (inactive) | 0.0708 (inactive)
5 | COC(=O)[C@@]1(Cc2ccccc2)[C@H]2c3cc(C(=O)N4CCCC4)n(Cc4ccc(S(C)(=O)=O)cc4)c3C[C@H]2CN1C(=O)c1ccccc1 | 0.478 (inactive) | 0.215 | -1.5 | -4.67 (inactive) | 0.267 (inactive) | -0.364 (inactive)
6 | CC(C)C[C@@H]1NC(=O)[C@@H]2C[C@H](C(=O)O)[C@H](c3cccc(OCCO)c3)N2C1=O | 1.04 (inactive) | 0.708 | -0.222 | -2.76 (inactive) | 0.0342 (inactive) | 0.153 (inactive)
7 | COC(=O)[C@@]1(Cc2ccc(OC)cc2)[C@@H]2C(=CC(=O)[C@H]2CC(=O)C(=O)N2CCCC2)CN1C(=O)c1ccccc1 | -0.406 (inactive) | 0.161 | -0.918 | -2.39 (inactive) | -0.0101 (inactive) | -0.277 (inactive)
8 | COC(=O)C(CC#Cc1ccc2c(c1)[C@]1(C(=O)N2)[C@H](c2ccc(OCCO)cc2)N2[C@H](c3ccccc3)[C@H](c3ccccc3)OC(=O)[C@H]2[C@@H]1C(=O)Nc1nc2ccccc2s1)C(=O)OC | 0.081 (inactive) | 0.54 | -1.79 | 0.63 (inactive) | -0.378 (inactive) | -0.763 (inactive)
9 | CCOC(=O)C1=CC[C@@H](c2ccccc2)N(S(=O)(=O)c2ccc(C)cc2)[C@H]1c1ccccc1C | -0.164 (inactive) | 0.291 | -1.71 | -0.813 (inactive) | 0.023 (inactive) | 0.112 (inactive)
10 | C=CC[C@@]12N=C(c3ccc(OCCCO)cc3)O[C@@H]1c1ccccc1N(C)C2=O | 0.535 (inactive) | 0.759 | -1.9 | -4.57 (inactive) | 0.221 (inactive) | 0.444 (inactive)
11 | CN(C)C(=O)[C@@]1(CCS(=O)(=O)c2ccccc2)COC(c2ccc(OCCCO)cc2)=N1 | 0.551 (inactive) | 0.299 | -0.697 | -5.72 (inactive) | -0.0692 (inactive) | -0.023 (inactive)
12 | COC(=O)[C@@]1(Cc2ccc(F)cc2)[C@H]2c3cc(C(=O)N4CCCC4)n(Cc4ccc(S(C)(=O)=O)cc4)c3C[C@H]2CN1C(=O)c1ccccc1 | 0.845 (inactive) | 0.116 | -1.46 | -4.4 (inactive) | 0.396 (inactive) | 0.172 (inactive)
13 | COc1cc2c(cc1O)C(c1cccs1)N(C)CC2 (stereo unspecified) | -0.721 (inactive) | 0.594 | -1.12 | -3.91 (inactive) | -0.428 (inactive) | -0.628 (inactive)
14 | COc1ccc([Si](C)(C)[C@H]2[C@H](CCO)O[C@@]3(C(=O)N(Cc4ccc(N(C=O)c5ccccc5)cc4)c4ccccc43)[C@@H]2C)cc1 | 0.381 (inactive) | 0.282 | -1.93 | -0.824 (inactive) | 1.27 (inactive) | -0.123 (inactive)
15 | O=C(OCc1ccccc1)C1=CCC2c3[nH]c4ccccc4c3C(=O)C1N2S(=O)(=O)c1ccccc1[N+](=O)[O-] (stereo unspecified) | -0.0884 (inactive) | -0.0191 | -1.07 | -1.47 (inactive) | -0.824 (inactive) | -1.44 (inactive)
16 | O=C1C2C=CC(C(O)Cc3ccccc3)N(n3cnnc3)C2C(=O)N1Cc1ccccc1 (stereo unspecified) | -0.139 (inactive) | 0.686 | -1.29 | -3.18 (inactive) | -0.179 (inactive) | -0.472 (inactive)

Row | SMILES | composite z-score [1] | composite z-score (XIP peptide (Xip251-270)) | z-score [2] | z-score [3] | z-score [4] | z-score [5]
17 | CCOC(=O)C[C@H]1[C@H](OC(=O)c2ccccc2-c2ccccc2)[C@@H](NC(=O)CC(C)C)c2cc(OCCCO)ccc2N1C(=O)Cc1ccc(OC)cc1 | -0.245 (inactive) | -0.328 | -0.106 | -5.17 (inactive) | 0.34 (inactive) | 0.524 (inactive)
18 | [N-]=[N+]=Nc1ccccc1[C@H]1OC(c2ccc(OCCCO)cc2)=N[C@@]1(CCS(=O)(=O)c1ccccc1)C(=O)NCC(O)CO (stereo partly specified) | -0.193 (inactive) | 0.557 | -1.81 | -4.65 (inactive) | -0.0536 (inactive) | -0.22 (inactive)
19 | CCCC#C[Si](O[C@H](CC)c1cn(Cc2cccc(Cl)c2)nn1)(C(C)C)C(C)C | -0.0517 (inactive) | 0.298 | -0.0039 | -0.759 (inactive) | -0.501 (inactive) | -0.675 (inactive)
20 | CCCC[C@@H]1C[C@H]1[C@@H](NC(=O)c1ccccc1)c1ccc(C(=O)OC)cc1 | -0.0225 (inactive) | 0.221 | -0.0079 | -3.64 (inactive) | 0.665 (inactive) | 0.454 (inactive)
21 | CCCCCN1CC=CC23O[C@@H]4/C=C\CCC(C)OC(=O)C4[C@H]2C(=O)N(C(C)CO)[C@@H]3C1=O (stereo partly specified) | 0.176 (inactive) | 0.0664 | -0.107 | -4.77 (inactive) | -0.808 (inactive) | -0.732 (inactive)
22 | COC(=O)[C@@]1(Cc2ccc(OC)cc2)[C@H]2c3cc(C(=O)N(C)C)n(Cc4ccc(S(C)(=O)=O)cc4)c3C[C@H]2CN1C(=O)c1ccccc1 | 1.64 (inactive) | 0.233 | -0.0665 | -5.38 (inactive) | -0.907 (inactive) | -1.03 (inactive)
23 | C=CC[C@]1(C(=O)NCCCOC)N=C(c2ccc(OCCCO)cc2)O[C@H]1c1ccccc1CN=[N+]=[N-] | 0.967 (inactive) | 0.763 | -2.52 | -5.11 (inactive) | 0.14 (inactive) | -0.0062 (inactive)
24 | COCCOC(=O)N1C(=O)[C@@]2(c3cc(C#Cc4ccc(OC)cc4)ccc31)[C@H](c1ccccc1OCCO)N1[C@H](c3ccccc3)[C@H](c3ccccc3)OC(=O)[C@H]1[C@@H]2C(=O)NC[C@H](O)c1ccccc1 | 0.159 (inactive) | 0.815 | -1.8 | -1.34 (inactive) | -0.203 (inactive) | -0.29 (inactive)
25 | CCOC(=O)C[C@H]1[C@H](OC(=O)c2cc3ccccc3oc2=O)[C@@H](NC(=O)c2ccccc2)c2cc(OCCCO)ccc2N1C(=O)c1ccc2ccccc2n1 | -0.0302 (inactive) | 0.503 | -0.566 | -3.63 (inactive) | 0.091 (inactive) | 0.0741 (inactive)
26 | CN(C)CCCCCCNC(=O)[C@H]1C[C@H]2C(=O)N3CCC[C@H]3C(=O)N2[C@H]1c1ccc(O)cc1 | 1.75 (inactive) | 0.926 | -1.15 | -0.246 (inactive) | -0.0982 (inactive) | 0.307 (inactive)
27 | COC(=O)C[C@H]1O[C@]2(C(=O)N(C)c3ccccc32)[C@@H](C)[C@@H]1[Si](C)(C)F | -0.0066 (inactive) | 0.181 | 0.522 | -1.19 (inactive) | 0.23 (inactive) | 0.843 (inactive)
28 | CC(=O)NCCCC[C@@H]1NC(=O)[C@H]2C[C@@H](C(=O)NCCCCCCNC(=O)CS)[C@@H](c3ccc(O)cc3)N2C1=O | 0.957 (inactive) | 0.818 | -1.26 | -4.69 (inactive) | 0.307 (inactive) | 0.663 (inactive)
29 | Cc1ccc(S[C@]2(C(=O)NCCCN(C)C)CC(=O)N(Cc3cc(C(F)(F)F)cc(C(F)(F)F)c3)[C@@H]2c2ccc(CO)cc2)cc1 | -0.497 (inactive) | -0.583 | 0.798 | -2.68 (inactive) | 0.112 (inactive) | -0.331 (inactive)
30 | COC(=O)[C@H](Cc1ccccc1)N1CC2=C[C@@H](C3CC3)n3c(=O)n(C)c(=O)n3[C@H]2[C@@H]1[C@@H](O)Cc1ccccc1 | 0.475 (inactive) | 0.259 | -0.863 | -7.37 (inactive) | 0.183 (inactive) | 1.5 (inactive)
31 | C=CCOC(=O)[C@H]1[C@@H]2C(=O)O[C@@H](c3ccccc3)[C@@H](c3ccccc3)N2[C@@H](c2ccc(OCCOC(=O)[C@H]3C[C@H]4C(=O)N[C@@H](CCCCNC(C)=O)C(=O)N4[C@H]3c3ccc(O)cc3)cc2)[C@]12C(=O)Nc1ccc(I)cc12 | 0.159 (inactive) | 0.671 | -1.39 | 5.87 (inactive) | -0.484 (inactive) | -0.782 (inactive)
